In PubChem BioAssay (EPA / NIEHS):
Records with an inconclusive call do not appear. Activity calls are given as the source filed them. Rule for the calls, unless noted: active = hit-call score of the fitted dose curve at least 0.9, where 1 is the maximum; inactive = score below 0.9.

Columns and labels:
[1] = CCTE_Mundy_HCI_Cortical_Synap_Neur_Matur_NeuriteSpotCountPerNeuron: CCTE's Synaptogenesis and Neurite Maturation Assay in rat cortical cells for Neurite Spot Count per Neuron Count, Mundy Lab (AID 2284215)
Outline: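 Synapse density is scored as synaptophysin spots along neurites per neuron in fixed rat cortical neurons, measured at DIV 12 after chemical dosing at DIV 7. DMSO is the negative control and activity baseline.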

[2] = CCTE_Mundy_HCI_Cortical_Synap_Neur_Matur_SynapseCount: CCTE's Synaptogenesis and Neurite Maturation Assay in rat cortical cells for Synapse Count, Mundy Lab (AID 2284218)
Outline: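 Endpoint: synapses/neuron by HCI (synaptophysin puncta on MAP2-labelled neurites, Hoechst nuclei). Rat primary cortical cells, AraC DIV 5, dosed DIV 7, fixed DIV 12; DMSO negative control.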

[3] = CCTE_Mundy_HCI_Cortical_Synap_Neur_Matur_NeuriteCount: CCTE's Synaptogenesis and Neurite Maturation Assay in rat cortical cells for Neurite Count, Mundy Lab (AID 2284222);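 note: exposure from day 7 to day 12 in vitro with readout at day 12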
Outline: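 Rat primary cortical cells; AraC added at DIV 5, chemicals dosed with media change at DIV 7 through DIV 12. MAP2/synaptophysin/Hoechst immunostaining, high-content imaging of neurite number; fitted relative to DMSO.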

[4] = CCTE_Mundy_HCI_Cortical_Synap_Neur_Matur_CellBodySpotCount: CCTE's Synaptogenesis and Neurite Maturation Assay in rat cortical cells for Cell Body Spot Count, Mundy Lab (AID 2284223)
Outline: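 Synapse number at neuronal cell bodies was quantified as synaptophysin puncta per neuron in rat cortical cultures exposed from DIV 7 to DIV 12. Values were normalised to DMSO.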

[5] = CCTE_Mundy_HCI_hNP1_Pro_ResponderAvgInten: CCTE's Proliferation Assay in human neuroprogenitor cells, Mundy Lab (AID 2284224; active = hit-call score of the fitted dose curve at least 0.9, where 1 is the maximum;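 note: human neural progenitor cells hNP1 derived from WA09 embryonic stem cells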)
Outline: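 Human neuroprogenitors (hNP1, WA09 lineage) receive test chemical after 40 to 44 hours of attachment. A four-hour BrdU pulse begins twenty hours later, followed by fixation and high content imaging; signal is referenced to DMSO controls.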

[6] = UKN2_HCS_IMR90_cell_viability: Viability Assessment in the University of Konstanz (UKN) Leist Lab Neural Crest Cell Migration Assay in human induced IMR90 Pluripotent Stem Cells (UKN2) (AID 2284233);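 note: viability of neural crest cells differentiated from IMR90 iPSC measured by calcein-AM fluorescence imaging; cells exposed to compound for 24 h after a 24 h migration phase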
Outline: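 cMINC format, iPSC-derived neural crest (IMR90); 24 h migration (EGF/FGF, N2-S), then 24 h toxicant. Calcein-AM/H-33342 stain 30 min; fluorescence intensity by HCS; DMSO-normalised, bidirectional fitting.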

[7] = CCTE_Mundy_HCI_Cortical_NOG_NeuronCount: CCTE's Neurite Outgrowth Assay in rat cortical cells for Neuron Count, Mundy Lab (AID 2284236; active = hit-call score of the fitted dose curve at least 0.9, where 1 is the maximum;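 note: neurons counted by imaging betaIII-tubulin and Hoechst stained cortical cells; cells exposed to compound for about 48 hours before fixation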)
Outline: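 Read-out: neuron number by high-content imaging of betaIII-tubulin (Alexa Fluor-488) and Hoechst-labelled rat primary cortical cells.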

[8] = CCTE_Mundy_HCI_Cortical_NOG_BPCount: CCTE's Neurite Outgrowth Assay in rat cortical cells for Branch Point Count, Mundy Lab (AID 2284237)
Outline: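 Measured 50.33 h after dosing, this morphology endpoint uses rat primary cortical cultures labelled for betaIII-tubulin. Branch points are quantified by high-content imaging, with DMSO as negative control and baseline.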

[9] = CCTE_Mundy_HCI_hNP1_Casp3_7: CCTE's Caspase-Glo 3/7 Assay in human neuroprogenitor cells for Apoptosis, Mundy Lab (AID 2284240)
Outline: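 Neuroepithelial-lineage stem cells from WA09 embryonic cells were treated with chemicals after 40–44 h of culture. Twenty-four hours later, caspase-3/7 activation was detected luminescently after a 30 min room-temperature reagent step, with DMSO as baseline.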

[10] = CCTE_Mundy_HCI_hNP1_CellTiter: CCTE's Cell Titer-Glo 2 Assay in human neuroprogenitor cells for Viability, Mundy Lab (AID 2284241; active = hit-call score of the fitted dose curve at least 0.9, where 1 is the maximum)
Outline: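 Measures ATP content in human neural progenitors derived from WA09 embryonic cells. Read-out at 26.5 hours after dosing, with DMSO serving as the negative control and baseline.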

[11] = IUF_NPC2c_oligodendrocyte_migration_120hr: Leibniz Research Institute for Environmental Medicine (IUF) 120-hour Neural Progenitor Cell Migration Assay for Oligodendrocyte Migration (NPC2c) (AID 2284297);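 note: O4-positive oligodendrocyte migration distance divided by radial glia migration distance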
Outline: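 Primary hNPC spheres migrating on extracellular matrix, exposed five days to a 7-point dilution series with solvent control. Oligodendrocyte migration was scored by high-content imaging of O4 immunostaining and expressed relative to radial glia distance.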

[12] = IUF_NPC2a_radial_glia_migration_120hr: Leibniz Research Institute for Environmental Medicine (IUF) 120-hour Neural Progenitor Cell Migration Assay for Radial Glia Migration (NPC2a) (AID 2284298)
Outline: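 In this multiplexed test, fetal hNPC spheres migrate radially on poly-D-lysine/laminin in N2 medium (37C, 5% CO2, pH 7.2-7.6) under continuous compound exposure over five days. Migration is scored at 120 h from automated Hoechst nuclear imaging.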

[13] = IUF_NPC2a_radial_glia_migration_72hr: Leibniz Research Institute for Environmental Medicine (IUF) 72-hour Neural Progenitor Cell Migration Assay for Radial Glia Migration (NPC2a) (AID 2284299)
Outline: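 Spheres of human primary neural progenitors migrate on poly-D-lysine/laminin under compound exposure at 37C, 5% CO2. The 72 h radial glia migration distance comes from brightfield images, measured manually.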

[14] = IUF_NPC2b_neuronal_migration_120hr: Leibniz Research Institute for Environmental Medicine (IUF) 120-hour Neural Progenitor Cell Migration Assay for Neuron Migration (NPC2b) (AID 2284300)
Outline: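 Neurons identified by TUBB3 immunostaining and Hoechst nuclei; migration distance measured automatically on fixed wells at 120 h, normalized to glia migration. Exposure spanned five days of differentiation in N2 medium, seven test concentrations.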

[15] = IUF_NPC3_neuronal_differentiation_120hr: Leibniz Research Institute for Environmental Medicine (IUF) 120-hour Neuronal Differentiation Assay (NPC3) (AID 2284301)
Outline: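 Neuronal differentiation of primary human neural progenitors measured by high-content imaging: percent TUBB3+ of Hoechst+ nuclei within migrated area at 120 h, seven-point serial dilution plus solvent control, gain or loss relative to DMSO.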

[16] = IUF_NPC4_neurite_length_120hr: Leibniz Research Institute for Environmental Medicine (IUF) 120-hour Neuronal Morphology Assay for Neurite Length (NPC4) (AID 2284302)
Outline: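 Neurons from differentiating human fetal neural progenitor spheres are scored for average neurite length after five days of compound exposure. Fitting uses DMSO as negative control.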

[17] = IUF_NPC5_oligodendrocyte_differentiation_120hr: Leibniz Research Institute for Environmental Medicine (IUF) 120-hour Oligodendrocyte Differentiation Assay (NPC5) (AID 2284304; active = hit-call score of the fitted dose curve at least 0.9, where 1 is the maximum;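 note: primary human fetal neural progenitor spheres plated to migrate and differentiate; share of O4-positive cells among Hoechst nuclei found by CNN image analysis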)
Outline: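 Human primary NPC neurospheres migrating and differentiating on laminin for 120 h under continuous compound exposure (serial dilution, solvent control). Endpoint: percent O4+ oligodendrocytes among Hoechst nuclei, detected by CNN image analysis, with DMSO as negative control.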

[18] = IUF_NPC4_neurite_area_120hr: Leibniz Research Institute for Environmental Medicine (IUF) 120-hour Neuronal Morphology Assay for Neurite Area (NPC4) (AID 2284305; active = hit-call score of the fitted dose curve at least 0.9, where 1 is the maximum)
Outline: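 Endpoint at 120 h: automated imaging of TUBB3/Hoechst-stained differentiating human neural progenitor spheres, neurite area per neuron from skeletonization. DMSO solvent control, not above 0.1%, set the baseline; medium was half-replaced on day 3.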

[19] = IUF_NPC2-5_cytotoxicity_72hr: Cytotoxicity Assessment at 72 hours in the Leibniz Research Institute for Environmental Medicine (IUF) Neural Progenitor Cell Migration and Differentiation Assay for Cytotoxicity (NPC2-5) (AID 2284306; active = hit-call score of the fitted dose curve at least 0.9, where 1 is the maximum;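 note: LDH release into supernatant measured by resorufin fluorescence marking membrane damage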)
Outline: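 Primary human neural progenitor spheres migrate and differentiate on laminin. Compound is present from the start of differentiation, with DMSO kept at or below 0.1%. At 72 h, supernatant LDH is quantified fluorometrically, with values fitted in the positive direction.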

[20] = IUF_NPC2-5_cell_number_120hr: Cell Number Assessment at 120 hours in the Leibniz Research Institute for Environmental Medicine (IUF) Neural Progenitor Cell Migration and Differentiation Assay (NPC2-5) (AID 2284308);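 note: count of Hoechst-stained nuclei in migration zone around plated human neural progenitor spheres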
Outline: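 Cell number is taken as all Hoechst-positive nuclei detected in the area into which cells migrate out of the sphere, scored at 120 h and referenced to DMSO solvent control, which was kept at no more than 0.1%.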

[21] = IUF_NPC2-5_viability_120hr: Viability Assessment at 120 hours in the Leibniz Research Institute for Environmental Medicine (IUF) Neural Progenitor Cell Migration and Differentiation Assay (NPC2-5) (AID 2284312)
Outline: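 Human fetal (GW 16-19) neural progenitor spheres of 0.3 mm were plated on poly-D-lysine/laminin in N2 differentiation medium and exposed from day 0 for 120 h, with half-medium refresh at day 3. Viability was read as alamar blue resazurin-to-resorufin fluorescence against DMSO.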

[22] = CCTE_Mundy_HCI_iCellGluta_NOG_NeuriteLength: CCTE's Neurite Outgrowth Assay in iCellGluta cells for Neurite Length, Mundy Lab (AID 2284318; active = hit-call score of the fitted dose curve at least 0.9, where 1 is the maximum)
Outline: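 Automated high-content imaging of betaIII-tubulin (Alexa Fluor-488) and Hoechst-stained cells gave neurite length, normalized to the DMSO baseline.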

[23] = IUF_NPC1_cytotoxicity_72hr: Cytotoxicity Assessment at 72 hours in the Leibniz Research Institute for Environmental Medicine (IUF) Neural Progenitor Cell Proliferation Assay (NPC1) (AID 2284332; active = hit-call score of the fitted dose curve at least 0.9, where 1 is the maximum;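 note: rising LDH signal means more cytotoxicity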)
Outline: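 Readout is fluorescence from LDH-dependent resazurin conversion, sampled from culture medium after compound contact lasting 72 h. Each well holds one 0.25-0.35 mm human progenitor sphere kept at 37C, 5% CO2 with EGF and FGF.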

[24] = CCTE_Mundy_HCI_iCellGluta_NOG_NeuronCount: CCTE's Neurite Outgrowth Assay in iCellGluta cells for Neuron Count, Mundy Lab (AID 2284340; active = hit-call score of the fitted dose curve at least 0.9, where 1 is the maximum;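 note: cells fixed about 48 h after compound addition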)
Outline: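 Neuron count read by automated high-content imaging of Hoechst 33342 and betaIII-tubulin/Alexa Fluor-488 labelling in human iPSC glutamatergic neurons. Activity fitted relative to DMSO.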

[25] = CCTE_Mundy_HCI_iCellGluta_NOG_NeuriteCount: CCTE's Neurite Outgrowth Assay in iCellGluta cells for Neurite Count, Mundy Lab (AID 2284342; active = hit-call score of the fitted dose curve at least 0.9, where 1 is the maximum;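 note: chemical exposure about 48 hours starting 2 hours after plating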)

Measured: AC50

CCCCCC(C)(CC)C(=O)NC (stereo not given)
active: [13] 1020 nM
inactive: all other assays above
